# Compounds without any hit were thinned out: in the full panel of roughly 83,000, 20% have a hit.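 Single-concentration screen, 48 h exposure, 96-well plates. Endpoint: percent growth. Below 10 = active.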 Unmarked numbers belong to inactive results. Active and inactive are the calls of the source.
# Assays:
# Test in all cases: NCI-60 one-dose screen, 48 h (100 = growth as untreated, 0 = no growth, -100 = all killed)
# SR leukemia = conditions: 10 µM unless noted
# RPMI-8226 leukemia = conditions: 10 µM
# OVCAR-8 ovarian = conditions: 10 µM unless noted
# OVCAR-5 ovarian = conditions: 10 µM unless noted
# OVCAR-4 ovarian = conditions: 10 µM unless noted
# SK-OV-3 ovarian = conditions: 10 µM
# OVCAR-3 ovarian = conditions: 10 µM unless noted
# NCI/ADR-RES ovarian = conditions: 10 µM unless noted
# T-47D breast = conditions: 10 µM
# BT-549 breast = conditions: 10 µM unless noted
# MDA-MB-435 melanoma = conditions: 10 µM unless noted
# SW-620 colon = conditions: 10 µM unless noted
# MCF7 breast = conditions: 10 µM unless noted
# HCT-116 colon = conditions: 10 µM unless noted
# HCC-2998 colon = conditions: 10 µM unless noted
# KM12 colon = conditions: 10 µM unless noted
# IGROV1 ovarian = conditions: 10 µM unless noted
# HS 578T breast = conditions: 10 µM unless noted
SMILES,growth (SR leukemia),growth (RPMI-8226 leukemia),growth (OVCAR-8 ovarian),growth (OVCAR-5 ovarian),growth (OVCAR-4 ovarian),growth (SK-OV-3 ovarian) [%],growth (OVCAR-3 ovarian),growth (NCI/ADR-RES ovarian),growth (T-47D breast),growth (BT-549 breast),growth (MDA-MB-435 melanoma),growth (SW-620 colon),growth (MCF7 breast),growth (HCT-116 colon),growth (HCC-2998 colon),growth (KM12 colon),growth (IGROV1 ovarian),growth (HS 578T breast)
Cc1nn2c(-c3nc4ccc(Cl)cc4[nH]3)c(-c3ccc(F)cc3)nc2s1,72%,77.6%,87.7%,98.5%,115%,107,110%,96.4%,91.2%,102%,99.7%,91.2%,81.2%,86.3%,99.2%,89.4%,–,–
COc1cc(OCc2cccc(-c3ccc(C(O)c4nccs4)cc3)c2C)cc(OC)c1C=O (stereo unspecified),53.1%,22.1%,59.8%,16.5%,15.9%,–,48.1%,58.1%,–,39.6%,30.8%,56%,7.09% (active),23.1%,73.9%,71%,21%,67.1%
CN1CCN(C)c2cncc(Br)c2C1=O,84.1%,93.8%,102%,104%,115%,101,109%,98.3%,101%,–,-81.7% (active),102%,105%,–,98%,105%,108%,–
O=C1c2ccccc2-c2cn(Cc3ccccc3)c3cccc(c23)C1c1cccnc1 (stereo unspecified),8.31% (active),64.5%,57.9%,75.9%,64.3%,37.6,2.21% (active),–,43%,–,6.45% (active),30.8%,12.4%,27.9%,56.4%,30.5%,54.5%,–
COC(=O)CCC(=O)c1ccccc1,90.9%,98.6%,102%,98.4%,112%,119,111%,–,102%,107%,96.9%,106%,96.1%,108%,–,110%,–,123%
Oc1ccccc1/C=N/Nc1nc2ccccc2s1,43.7%,35.8%,57.3%,91.8%,19.9%,57.5,13.8%,51.6%,37.8%,51.4%,56.9%,50.1%,20.2%,41.2%,–,22.1%,–,65.2%
NC(=O)c1cc(I)ccc1NC(=O)COc1ccc(Cl)cc1Cl,40.9%,96.3%,102%,103%,114%,90.5,103%,82.3%,–,77.6%,14.9%,79.6%,72.2%,90.7%,95.3%,67.8%,89.3%,–
COC(=O)c1cc(-c2ccc(C)cc2)n(C(=O)CSc2nc3sc(C(N)=O)c(C)c3c(=O)n2Cc2ccccc2)n1,86.9%,94.4%,104%,110%,100%,96.8,106%,–,95.1%,96.1%,104%,105%,90.2%,92%,108%,100%,–,107%
COc1ccc(OC)c(/C=C2\Oc3cc(O)ccc3C2=O)c1,75.7%,92.2%,85.6%,101%,86.7%,–,95.8%,92.9%,–,79.8%,82.7%,92.2%,94.2%,79.2%,99.3%,108%,89.3%,80.8%
O=[N+]([O-])c1ccc(C=C2C(Cl)=C(Cl)C(Cl)=C2Cl)cc1,-1.36% (active),11.4%,22.4%,112%,54.5%,115,-17% (active),–,47.8%,97.7%,76.1%,-59.9% (active),34.8%,-11% (active),–,73.7%,–,-13.4% (active)
O=S(=O)(Nc1ccc(Cl)c(Cl)c1)c1ccc(-c2cnc(C3CC3)o2)cc1,43.7%,24.6%,33.3%,34.2%,46.4%,–,-17.8% (active),5.86% (active),–,56.2%,-32.8% (active),12.8%,17.9%,26.1%,38.2%,20%,27%,-18.5% (active)
Cc1cccc2c(=O)c3c(sc12)c(NCCCN)nc1ccccc13,-5.48% (active),-29.9% (active),27.3%,51.7%,47.4%,–,39.4%,24%,43.9%,65.9%,-75.4% (active),-72% (active),–,-92% (active),-30.9% (active),-64.4% (active),-24.1% (active),24.6%
COC(=O)[C@@]12CC[C@@H](C)[C@]3(C[C@@H](c4ccoc4)OC3=O)[C@H]1CC[C@@H]1O[C@@]12C,110%,110%,102%,91.4%,104%,–,110%,102%,–,101%,99.8%,97.1%,96.7%,95.5%,101%,103%,103%,98.7%
CCCCCCCC/C=C\CCCCCCCCOc1cccc(CC(=O)NCC[N+]2(C)CCOCC2)c1,55.7%,96.4%,93.8%,65.5%,90.3%,–,98.7%,112%,–,98.8%,94%,89.1%,83.8%,78.5%,80.6%,64.1%,0.48% (active),80.9%
OB(O)c1ccccc1,88%,102%,105%,108%,115%,–,114%,104%,–,96.2%,109%,108%,111%,108%,109%,107%,114%,102%
COc1ccc(S(=O)(=O)c2ccc(C(N)=O)cc2)cc1NC(=O)c1[nH]c(C)c2c1CCCCC2=O,50%,46.9%,74.5%,68.7%,51.1%,–,48%,105%,34.4%,58.6%,28.6%,68.4%,23.1%,60%,66%,65.4%,64.9%,-2.07% (active)
CCCCC1COc2cccc3c(SCC(=O)N(C)c4cccc5ccccc45)cc[n+]1c23 (stereo unspecified),96.1%,89.5%,102%,112%,99%,–,107%,104%,–,102%,103%,105%,91.7%,82.5%,90.3%,112%,111%,108%
COc1ccccc1/C=C/C(=O)/C=C/c1ccccc1O,-61.2% (active),-53.7% (active),2.91% (active),-35% (active),12.6%,88.9,-40.9% (active),–,-37.2% (active),-34.1% (active),-36.3% (active),-80.3% (active),-18.6% (active),-93.2% (active),4.04% (active),-93.9% (active),5.17% (active),–
COC(=O)c1c2c(c(C)[n+]([O-])c1C)C(=O)C(NCc1ccc(O)cc1)=CC2=O,11.1%,-2.15% (active),5.26% (active),-17% (active),-97.4% (active),–,-33.1% (active),-6.46% (active),-7.43% (active),34.5%,-96.5% (active),-3.33% (active),–,-6.79% (active),-20.1% (active),2.07% (active),-45% (active),-22.5% (active)
